Test results taken from PubChem BioAssay (NCI).
Where “and” joins values, the source holds several entries; their conditions need not be identical. Equal values may be shown once. About 83,000 compounds went through this panel and 20% of them were active in at least one assay; those are over-represented in the sample as a whole.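 Single-concentration screen, 48 h exposure, 96-well plates. Endpoint: percent growth. Below 10 = active.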 Calls of active or inactive are those of the source.

Assays:
Experiment in all cases: NCI-60 one-dose screen, 48 h (100 = growth as untreated, 0 = no growth, -100 = all killed)
Settings in all cases: 10 µM unless noted
SK-MEL-2 melanoma = test system: SK-MEL-2 melanoma
EKVX NSCLC = test system: EKVX NSCLC
SN12C renal = test system: SN12C renal
UO-31 renal = test system: UO-31 renal
TK-10 renal = test system: TK-10 renal
ACHN renal = test system: ACHN renal
CAKI-1 renal = test system: CAKI-1 renal
A498 renal = test system: A498 renal
CCRF-CEM leukemia = test system: CCRF-CEM leukemia
MOLT-4 leukemia = test system: MOLT-4 leukemia

SMILES | growth (SK-MEL-2 melanoma) | growth (EKVX NSCLC) | growth (SN12C renal) | growth (UO-31 renal) | growth (TK-10 renal) | growth (ACHN renal) | growth (CAKI-1 renal) | growth (A498 renal) | growth (CCRF-CEM leukemia) | growth (MOLT-4 leukemia)
CN1CCN(c2ccc(Nc3nc(NCCCNS(=O)(=O)c4ccc(Cl)cc4)c4sccc4n3)cc2)CC1 | -9.34% (active) | 50.8% (inactive) | 36.7% (inactive) | -58.9% (active) | 9.93% (active) | 6.32% (active) | 10.8% (inactive) | 19.7% (inactive) | 13% (inactive) | 4.92% (active)
CSc1ccc(C(=NNS(=O)(=O)c2ccc(C)cc2)c2ccc(Cl)cc2)cc1 | 95.9% (inactive) | 98.2% (inactive) | 92.7% (inactive) | 81.8% (inactive) | 104% (inactive) | 105% (inactive) | 86.2% (inactive) | 96.5% (inactive) | 97.7% (inactive) | 98.6% (inactive)
Oc1ccc(-c2nc3ccc(/C(=N\N=C\c4ccc(Cl)cc4)c4ccccc4)cc3[nH]2)cc1 | 90.6% (inactive) | 98.9% (inactive) | 83.5% (inactive) | 63.5% (inactive) | 105% (inactive) | 86.8% (inactive) | 76.1% (inactive) | 65.7% (inactive) | 21.6% (inactive) | 57% (inactive)
O=C(/C=C/c1ccccc1Cl)Nc1ncc(Cc2cc(Cl)ccc2Cl)s1 | 30.4% (inactive) | 37.6% (inactive) | 34.1% (inactive) | 48.2% (inactive) | 61.2% (inactive) | 31.3% (inactive) | 36.6% (inactive) | -16.6% (active) | 14% (inactive) | 24% (inactive)
C/C=C/CC(C)C(O)[C@H](NC(=O)[C@@H]1CCCN1C(=O)[C@](C)(CC)NC(=O)CCCCCCCCC)C(=O)N[C@@](C)(CC)C(=O)N[C@@H](CCC(N)=O)C(=O)N[C@H](CCC(N)=O)C(=O)NC(C)(C)C(=O)NC(C)(C)C(=O)N[C@@H](CCC(N)=O)C(=O)N[C@H](CC(C)C)C(=O)N[C@H](CO)CC(C)C (stereo not given in full) | 108% (inactive) and -50% (active) | 55.1% (inactive) and -69.6% (active) | 28.8% (inactive) and -51.5% (active) | 55.2% (inactive) and -79.7% (active) | 107% (inactive) and -11.3% (active) | 76.8% (inactive) and -79.3% (active) | 42% (inactive) and -69.1% (active) | 12.7% (inactive) and -50.9% (active) | 60.2% (inactive) and -40% (active) | 49.5% (inactive) and -8.22% (active)
CCOC(=O)c1c(NC(=O)c2cccc(C(F)(F)F)c2)sc2c1CCC(=O)C2 | 71.9% (inactive) | 39.4% (inactive) | 42.9% (inactive) | 7.65% (active) | 54.9% (inactive) | 8.52% (active) | 23.9% (inactive) | 106% (inactive) | 8.47% (active) | 36.8% (inactive)
Cc1ccccc1N1CCN(C2=C(Cl)C(=O)c3ncccc3C2=O)CC1 | 81.1% (inactive) | 95.4% (inactive) | 70.1% (inactive) | 2.66% (active) | 68.7% (inactive) | -22.6% (active) | 25.4% (inactive) | 111% (inactive) | 0.314% (active) | 10.4% (inactive)
O=c1oc2ccc(-c3ccc(F)cc3F)cc2c(=O)n1-c1ccc(Br)cc1F | 41% (inactive) | 73.5% (inactive) | 46.2% (inactive) | 84.5% (inactive) | 64.8% (inactive) | 80.5% (inactive) | 61.9% (inactive) | 37.4% (inactive) | 56.3% (inactive) | 57.8% (inactive)
C=CCSC1=NC2C(N(CC)C(=O)N2CC)N1/N=C/C=C/c1ccccc1OC (stereo not given) | 98.7% (inactive) | 83.7% (inactive) | 97.5% (inactive) | 68.3% (inactive) | 122% (inactive) | 74.7% (inactive) | 49.5% (inactive) | 55.1% (inactive) | 63.5% (inactive) | 70.6% (inactive)
C#C[C@]1(O)CC[C@H]2[C@@H]3CC=C4c5sc(Nc6cccc(F)c6)nc5CC[C@]4(C)[C@H]3CC[C@@]21C | 27.8% (inactive) | 25% (inactive) | 45.6% (inactive) | 17.1% (inactive) | 65.1% (inactive) | 35% (inactive) | 7.13% (active) | 31.7% (inactive) | 8.66% (active) | 5.5% (active)
COc1ccc2[nH]cc(/C=N/Nc3ccnc4cc(Cl)ccc34)c2c1 | -83.6% (active) | -96.5% (active) | -100% (active) | -100% (active) | -96.5% (active) | -100% (active) | -99.9% (active) | -98.6% (active) | -42.8% (active) | -48.4% (active)
C[C@@H]1OCC2(CCN(c3cnc(C(=O)Nc4cc(F)cc5cccnc45)cn3)CC2)[C@@H]1N | 97.9% (inactive) | 78.2% (inactive) | 59.6% (inactive) | 41.1% (inactive) | 90.8% (inactive) | 31.8% (inactive) | 45.8% (inactive) | 71.9% (inactive) | 15.7% (inactive) | 20.8% (inactive)
Cc1ccc2c(n1)C(=O)C(Cl)=C(Nc1ccc(C)c(C)c1)C2=O | 40% (inactive) | 52.6% (inactive) | 0.141% (active) | 44% (inactive) | 140% (inactive) | 57% (inactive) | 90% (inactive) | 71.8% (inactive) | 30.8% (inactive) | 60.1% (inactive)
O=C(Nc1ccc(N=Cc2c(O)[nH]c3ccccc23)cc1)Nc1ccc(S(=O)(=O)Nc2ncccn2)cc1 | 111% (inactive) | 98.1% (inactive) | 98.8% (inactive) | 81.7% (inactive) | 108% (inactive) | 104% (inactive) | 94.8% (inactive) | 114% (inactive) | 109% (inactive) | 121% (inactive)
COc1ccccc1Cn1cc(C#N)c(N)c1C(=O)c1ccc(Br)cc1 | 98.6% (inactive) | 85.2% (inactive) | 92.1% (inactive) | 78.1% (inactive) | 108% (inactive) | 96.6% (inactive) | 80.6% (inactive) | 77.7% (inactive) | 91.4% (inactive) | 85.4% (inactive)
CCOP(=O)(OCC)OC[C@]12CC[C@@H](C)[C@H](C)C1C1=CC[C@@H]3[C@@]4(C)CCCNC(C)(C)[C@@H]4CC[C@@]3(C)[C@]1(C)CC2 (stereo not given in full) | 109% (inactive) | 36.8% (inactive) | 40.1% (inactive) | 21.1% (inactive) | 61.2% (inactive) | 34.4% (inactive) | 13% (inactive) | 66.3% (inactive) | -33.3% (active) | -69.1% (active)
CC(=O)Nc1ccccc1-c1nc2ccccc2s1 | 104% (inactive) | 96.1% (inactive) | 92.5% (inactive) | 89.1% (inactive) | 97.7% (inactive) | 102% (inactive) | 95.4% (inactive) | 84.4% (inactive) | 98.4% (inactive) | 104% (inactive)
CCNC(=O)Oc1ccc(/C(=C(/C)c2ccc(OC)cc2)c2ccc(OCCN3CCCCCC3)cc2)cc1 | 83.4% (inactive) | 69.7% (inactive) | 59.4% (inactive) | 0.828% (active) | 116% (inactive) | 61.3% (inactive) | 14.5% (inactive) | 54.8% (inactive) | 36.8% (inactive) | 17.2% (inactive)
O=C(CCCCCC/C=C\c1csc(Br)n1)NO | 101% (inactive) | 94% (inactive) | 98.2% (inactive) | 60.6% (inactive) | 59.4% (inactive) | 82.8% (inactive) | 78.7% (inactive) | 87.1% (inactive) | 52.7% (inactive) | 63.7% (inactive)
CCNCCOc1ccc(/C(=C(/CC)c2ccc(Cl)cc2)c2ccc(OCCCN(C)C)cc2)cc1 | -84% (active) | -84.4% (active) | -85.6% (active) | -95.6% (active) | -89.8% (active) | -98% (active) | -75.1% (active) | -86.3% (active) | -37.5% (active) | -62.6% (active)
O=C(N/N=C/c1cc2ccccc2nc1Cl)c1cc(-c2nc3ccccc3[nH]2)nc2ccccc12 | 82.8% (inactive) | 93.5% (inactive) | 99.9% (inactive) | 70.7% (inactive) | 91.7% (inactive) | 89% (inactive) | 71.6% (inactive) | 54.6% (inactive) | 87.8% (inactive) | 82.2% (inactive)
Brc1ccc(-c2cc(-c3ccc4c(c3)OCCO4)n[nH]2)s1 | 55.3% (inactive) | 48.4% (inactive) | 54.3% (inactive) | 44.5% (inactive) | 105% (inactive) | 47.9% (inactive) | 31.7% (inactive) | 40.3% (inactive) | 18.1% (inactive) | 19.3% (inactive)
